{"source": "PubChem BioAssay (NCI)", "note": "Compounds without any hit were thinned out: in the full panel of roughly 83,000, 20% have a hit.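 Values shown are percent growth following 48 h exposure of cells in 96-well plates to a single concentration of compound; below 10 was considered active.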 Activity calls are given as the source filed them.", "data": [{"test_system": "NCI-H460 lung", "assay": "NCI-60 one-dose screen, 48 h (100 = growth as untreated, 0 = no growth, -100 = all killed)", "conditions": "10 µM unless noted", "values": [{"smiles": "CC(=O)NNC(=O)c1sc(NC(C)=O)nc1C", "growth": "108% (inactive)"}, {"smiles": "Nc1ccc(S(=O)(=O)c2ccc(NO)cc2)cc1", "growth": "111% (inactive)"}, {"smiles": "Cc1c(Cc2ccccc2)c(=O)oc2c(C)c(OCC(=O)n3nc(C#N)cc3N)ccc12", "growth": "106% (inactive)"}, {"smiles": "NC(=O)CC(NC(=O)COc1ccc(Cl)cc1Cl)C(=O)O", "note": "(stereo not given)", "growth": "104% (inactive)"}, {"smiles": "CCCCCCCCC1OC1CCCCCCCC(=O)O", "note": "(stereo not given)", "growth": "99.1% (inactive)"}, {"smiles": "CC(=O)/C(=C/c1ccc(-c2ccccc2)cc1)C(=O)c1ccccc1", "growth": "99.8% (inactive)"}, {"smiles": "COc1ccc(-c2nc(Nc3nc4ccccc4[nH]3)nc(N)c2C#N)cc1", "growth": "109% (inactive)"}, {"smiles": "CCC(CCCN1C(=O)c2ccccc2C1=O)Nc1cc(OC)cc2cccnc12", "note": "(stereo not given)", "growth": "112% (inactive)"}, {"smiles": "CC(=O)OC1/C=C\\CC/C=C\\C1", "note": "(stereo not given)", "growth": "102% (inactive)"}, {"smiles": "CCc1ccc(C(=Nc2ccc(N(C)C(=O)CN3CCN(C)CC3)cc2)c2c(O)[nH]c3ccc(C(=O)OC)cc23)cc1", "growth": "-74.5% (active)"}, {"smiles": "c1ccc2[nH]c(-c3ccc(OCCCCCOc4ccc(-c5nc6ccccc6[nH]5)cc4)cc3)nc2c1", "growth": "-19.8% (active)"}, {"smiles": "Oc1ccc(CN(Cc2ccc(C(F)(F)F)cc2)Cc2ccc(O)c3ncccc23)c2cccnc12", "growth": "1.74% (active)"}, {"smiles": "COc1ccc2nc3cc(Cl)ccc3c(NCCCNC(C)=O)c2c1", "growth": "7.26% (active)"}, {"smiles": "O=C(N/N=C\\c1ccc(Cl)cc1)C(=O)N/N=C\\c1ccc(Cl)cc1", "growth": "103% (inactive)"}, {"smiles": "Cc1nc2c(nnn2-c2ccccc2)c2nc(-c3ccccc3)oc(=O)c12", "growth": "116% (inactive)"}, {"smiles": "COC(=O)c1ccc2[nH]c(O)c(C(=Nc3ccc(N(C)C(=O)CN4CCN(C)CC4)cc3)c3ccc(N)cc3)c2c1", "growth": "105% (inactive)"}, {"smiles": "Cc1nc(N)sc1C(=O)NCCO", "growth": "115% (inactive)"}, {"smiles": "CC(=O)Nc1nc(C)c(C(=O)N/N=C/N2CCOCC2)s1", "growth": "113% (inactive)"}, {"smiles": "O=C(O)CC1Cc2ccccc2C1C(=O)O", "note": "(stereo not given)", "growth": "106% (inactive)"}, {"smiles": "Cc1ccc2c(c1)C(=O)CCS2", "growth": "117% (inactive)"}, {"smiles": "CCC(C)(C)c1ccc(OCCCCCCN2CCNCC2)cc1", "growth": "17.7% (inactive)"}, {"smiles": "c1ccc(Nc2ccccn2)cc1", "growth": "115% (inactive)"}, {"smiles": "Brc1ccc(-c2nc3ccccc3s2)cc1", "growth": "97.1% (inactive)"}, {"smiles": "O=C1/C(=N\\c2cc(=O)[nH]n2S(=O)(=O)c2ccccc2)Nc2ccccc21", "growth": "105% (inactive)"}, {"smiles": "CCCC(C)c1cc(Cc2cc(Cl)cc(Cl)c2O)c(O)c(Cc2cc(Cl)cc(Cl)c2O)c1", "note": "(stereo not given)", "growth": "3.71% (active)"}, {"smiles": "c1ccc(Nc2ncc3c(n2)-c2cccn2CC3)cc1", "growth": "95.9% (inactive)"}, {"smiles": "CC1=C(C)C(=O)C(C(C)C2=C(C)C(=O)C(C)=C(C)C2=O)=C(C)C1=O", "growth": "95.9% (inactive)"}, {"smiles": "C=CCSc1nnc(COc2ccc3c(C)c(Cc4ccccc4)c(=O)oc3c2C)o1", "growth": "103% (inactive)"}, {"smiles": "CCOc1nc(-c2ccccc2)cc2c(O)c(C(=O)N/N=C/c3ccccc3O)[nH]c(=O)c12", "growth": "107% (inactive)"}, {"smiles": "CC(=O)Nc1nc(C)c(C(=O)NNC(=O)Nc2ccccc2)s1", "growth": "108% (inactive)"}, {"smiles": "c1cc[c]([Bi]([c]2ccccc2)[c]2ccccc2)cc1", "growth": "96.2% (inactive)"}, {"smiles": "COc1cc(NC(=O)CSc2nc3ccc(Cl)cc3c(=O)n2-c2ccc(F)cc2)cc(OC)c1OC", "growth": "91.3% (inactive)"}, {"smiles": "CC(=O)Nc1nc(C)c(C(=O)NN)s1", "growth": "115% (inactive)"}, {"smiles": "COC(=O)C(C)[C@H]1CC[C@@H]2[C@]1(C)CC=C1[C@]23C=C[C@]2(C[C@@H](OC(C)=O)CC[C@]12C)C(C(=O)OC)C3C(=O)OC", "note": "(stereo not given in full)", "growth": "101% (inactive)"}, {"smiles": "Cc1nc2c(nnn2-c2ccccc2)c2nc(-c3ccc(Cl)cc3)oc(=O)c12", "growth": "115% (inactive)"}, {"smiles": "CCCCCCCCC/C(=N\\NC(=O)c1ccncc1)c1ccc(O)c(O)c1O", "growth": "4.14% (active)"}, {"smiles": "CNCCCNCCCCNCCCN1C(=O)c2ccc3c4c(ccc(c24)C1=O)C(=O)N(CCCNCc1ccccc1OC)C3=O", "growth": "13.5% (inactive)"}, {"smiles": "Cc1nc(NC(=S)Nc2ccc(F)cc2)sc1C(=O)NNC(=S)Nc1ccc(F)cc1", "growth": "70.2% (inactive)"}, {"smiles": "CCOc1ccc(/C=N/NC(=O)c2cccc3ccccc23)cc1OCC", "growth": "101% (inactive)"}, {"smiles": "O=C(/C=C/c1ccc(Br)cc1)c1ccccc1", "growth": "101% (inactive)"}]}, {"test_system": "HOP-92 NSCLC", "assay": "NCI-60 one-dose screen, 48 h (100 = growth as untreated, 0 = no growth, -100 = all killed)", "conditions": "10 µM", "values": [{"smiles": "CC(=O)NNC(=O)c1sc(NC(C)=O)nc1C", "growth": "57.4% (inactive)"}, {"smiles": "Nc1ccc(S(=O)(=O)c2ccc(NO)cc2)cc1", "growth": "108% (inactive)"}, {"smiles": "Cc1c(Cc2ccccc2)c(=O)oc2c(C)c(OCC(=O)n3nc(C#N)cc3N)ccc12", "growth": "89.1% (inactive)"}, {"smiles": "NC(=O)CC(NC(=O)COc1ccc(Cl)cc1Cl)C(=O)O", "note": "(stereo not given)", "growth": "96.4% (inactive)"}, {"smiles": "CCCCCCCCC1OC1CCCCCCCC(=O)O", "note": "(stereo not given)", "growth": "87.8% (inactive)"}, {"smiles": "CC(=O)/C(=C/c1ccc(-c2ccccc2)cc1)C(=O)c1ccccc1", "growth": "89.9% (inactive)"}, {"smiles": "COc1ccc(-c2nc(Nc3nc4ccccc4[nH]3)nc(N)c2C#N)cc1", "growth": "88.6% (inactive)"}, {"smiles": "CCC(CCCN1C(=O)c2ccccc2C1=O)Nc1cc(OC)cc2cccnc12", "note": "(stereo not given)", "growth": "72.4% (inactive)"}, {"smiles": "CC(=O)OC1/C=C\\CC/C=C\\C1", "note": "(stereo not given)", "growth": "92.8% (inactive)"}, {"smiles": "CCc1ccc(C(=Nc2ccc(N(C)C(=O)CN3CCN(C)CC3)cc2)c2c(O)[nH]c3ccc(C(=O)OC)cc23)cc1", "growth": "-70.7% (active)"}, {"smiles": "c1ccc2[nH]c(-c3ccc(OCCCCCOc4ccc(-c5nc6ccccc6[nH]5)cc4)cc3)nc2c1", "growth": "-75% (active)"}, {"smiles": "Oc1ccc(CN(Cc2ccc(C(F)(F)F)cc2)Cc2ccc(O)c3ncccc23)c2cccnc12", "growth": "-3.41% (active)"}, {"smiles": "COc1ccc2nc3cc(Cl)ccc3c(NCCCNC(C)=O)c2c1", "growth": "50.4% (inactive)"}, {"smiles": "O=C(N/N=C\\c1ccc(Cl)cc1)C(=O)N/N=C\\c1ccc(Cl)cc1", "growth": "92.3% (inactive)"}, {"smiles": "Cc1nc2c(nnn2-c2ccccc2)c2nc(-c3ccccc3)oc(=O)c12", "growth": "107% (inactive)"}, {"smiles": "COC(=O)c1ccc2[nH]c(O)c(C(=Nc3ccc(N(C)C(=O)CN4CCN(C)CC4)cc3)c3ccc(N)cc3)c2c1", "growth": "78.3% (inactive)"}, {"smiles": "Cc1nc(N)sc1C(=O)NCCO", "growth": "-17.9% (active)"}, {"smiles": "CC(=O)Nc1nc(C)c(C(=O)N/N=C/N2CCOCC2)s1", "growth": "48.4% (inactive)"}, {"smiles": "O=C(O)CC1Cc2ccccc2C1C(=O)O", "note": "(stereo not given)", "growth": "108% (inactive)"}, {"smiles": "Cc1ccc2c(c1)C(=O)CCS2", "growth": "89.1% (inactive)"}, {"smiles": "CCC(C)(C)c1ccc(OCCCCCCN2CCNCC2)cc1", "growth": "51.3% (inactive)"}, {"smiles": "c1ccc(Nc2ccccn2)cc1", "growth": "97.9% (inactive)"}, {"smiles": "Brc1ccc(-c2nc3ccccc3s2)cc1", "growth": "97.7% (inactive)"}, {"smiles": "O=C1/C(=N\\c2cc(=O)[nH]n2S(=O)(=O)c2ccccc2)Nc2ccccc21", "growth": "89.6% (inactive)"}, {"smiles": "CCCC(C)c1cc(Cc2cc(Cl)cc(Cl)c2O)c(O)c(Cc2cc(Cl)cc(Cl)c2O)c1", "note": "(stereo not given)", "growth": "-19.2% (active)"}, {"smiles": "c1ccc(Nc2ncc3c(n2)-c2cccn2CC3)cc1", "growth": "77.4% (inactive)"}, {"smiles": "CC1=C(C)C(=O)C(C(C)C2=C(C)C(=O)C(C)=C(C)C2=O)=C(C)C1=O", "growth": "114% (inactive)"}, {"smiles": "C=CCSc1nnc(COc2ccc3c(C)c(Cc4ccccc4)c(=O)oc3c2C)o1", "growth": "100% (inactive)"}, {"smiles": "CCOc1nc(-c2ccccc2)cc2c(O)c(C(=O)N/N=C/c3ccccc3O)[nH]c(=O)c12", "growth": "82.8% (inactive)"}, {"smiles": "CC(=O)Nc1nc(C)c(C(=O)NNC(=O)Nc2ccccc2)s1", "growth": "60.6% (inactive)"}, {"smiles": "c1cc[c]([Bi]([c]2ccccc2)[c]2ccccc2)cc1", "growth": "74.1% (inactive)"}, {"smiles": "COc1cc(NC(=O)CSc2nc3ccc(Cl)cc3c(=O)n2-c2ccc(F)cc2)cc(OC)c1OC", "growth": "36% (inactive)"}, {"smiles": "CC(=O)Nc1nc(C)c(C(=O)NN)s1", "growth": "3.84% (active)"}, {"smiles": "COC(=O)C(C)[C@H]1CC[C@@H]2[C@]1(C)CC=C1[C@]23C=C[C@]2(C[C@@H](OC(C)=O)CC[C@]12C)C(C(=O)OC)C3C(=O)OC", "note": "(stereo not given in full)", "growth": "83.5% (inactive)"}, {"smiles": "Cc1nc2c(nnn2-c2ccccc2)c2nc(-c3ccc(Cl)cc3)oc(=O)c12", "growth": "117% (inactive)"}, {"smiles": "CCCCCCCCC/C(=N\\NC(=O)c1ccncc1)c1ccc(O)c(O)c1O", "growth": "46.6% (inactive)"}, {"smiles": "CNCCCNCCCCNCCCN1C(=O)c2ccc3c4c(ccc(c24)C1=O)C(=O)N(CCCNCc1ccccc1OC)C3=O", "growth": "69% (inactive)"}, {"smiles": "Cc1nc(NC(=S)Nc2ccc(F)cc2)sc1C(=O)NNC(=S)Nc1ccc(F)cc1", "growth": "19.7% (inactive)"}, {"smiles": "CCOc1ccc(/C=N/NC(=O)c2cccc3ccccc23)cc1OCC", "growth": "68.5% (inactive)"}, {"smiles": "O=C(/C=C/c1ccc(Br)cc1)c1ccccc1", "growth": "96.2% (inactive)"}]}]}
